For eleven compounds, Potency and outcome results are on record in PubChem BioAssay (NCATS).

Records with an inconclusive call do not appear. Calls of active or inactive are those of the source. Unless noted, calls come from the whole dose curve; as a rule, active = well fitted curve in the direction sought with a large enough effect; inconclusive = small, poorly fitted or top-dose-only effect, or another doubt; inactive = no such curve, though single readings can be large; an effect the other way counts as inactive or inconclusive.

A short description of assay [1]: qHTS for Inhibitors of Plasmodium falciparum (CP250) proliferation (AID 504320). In outline:
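Parasite growth measured as SYBR Green DNA fluorescence (ex 485, em 535 nm) after overnight lysis following 72 h culture at 37 °C, 0.3% parasitemia, 2.5% hematocrit. Values normalized against DMSO and 0.29 uM artemisinin controls, with plate-stack correction.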
(In general: Quantitative high-throughput screening tests each substance at several concentrations.)

For assay [2], the target named is Atrial natriuretic peptide receptor 1 (Homo sapiens) (UniProt P16066). As to the kind of experiment: Natriuretic polypeptide receptor (hNpr1) antagonism - Pilot CMLD screen (AID 1347052; calls by dose curve;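 note: HEK293 cells with hNpr1 stimulated by hNppA peptide at 0.1 nM; cGMP level read as GloSensor luciferase luminescence after agonist stimulation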).
Sequence of Atrial natriuretic peptide receptor 1 (Homo sapiens) (P16066 whole entry, looked up): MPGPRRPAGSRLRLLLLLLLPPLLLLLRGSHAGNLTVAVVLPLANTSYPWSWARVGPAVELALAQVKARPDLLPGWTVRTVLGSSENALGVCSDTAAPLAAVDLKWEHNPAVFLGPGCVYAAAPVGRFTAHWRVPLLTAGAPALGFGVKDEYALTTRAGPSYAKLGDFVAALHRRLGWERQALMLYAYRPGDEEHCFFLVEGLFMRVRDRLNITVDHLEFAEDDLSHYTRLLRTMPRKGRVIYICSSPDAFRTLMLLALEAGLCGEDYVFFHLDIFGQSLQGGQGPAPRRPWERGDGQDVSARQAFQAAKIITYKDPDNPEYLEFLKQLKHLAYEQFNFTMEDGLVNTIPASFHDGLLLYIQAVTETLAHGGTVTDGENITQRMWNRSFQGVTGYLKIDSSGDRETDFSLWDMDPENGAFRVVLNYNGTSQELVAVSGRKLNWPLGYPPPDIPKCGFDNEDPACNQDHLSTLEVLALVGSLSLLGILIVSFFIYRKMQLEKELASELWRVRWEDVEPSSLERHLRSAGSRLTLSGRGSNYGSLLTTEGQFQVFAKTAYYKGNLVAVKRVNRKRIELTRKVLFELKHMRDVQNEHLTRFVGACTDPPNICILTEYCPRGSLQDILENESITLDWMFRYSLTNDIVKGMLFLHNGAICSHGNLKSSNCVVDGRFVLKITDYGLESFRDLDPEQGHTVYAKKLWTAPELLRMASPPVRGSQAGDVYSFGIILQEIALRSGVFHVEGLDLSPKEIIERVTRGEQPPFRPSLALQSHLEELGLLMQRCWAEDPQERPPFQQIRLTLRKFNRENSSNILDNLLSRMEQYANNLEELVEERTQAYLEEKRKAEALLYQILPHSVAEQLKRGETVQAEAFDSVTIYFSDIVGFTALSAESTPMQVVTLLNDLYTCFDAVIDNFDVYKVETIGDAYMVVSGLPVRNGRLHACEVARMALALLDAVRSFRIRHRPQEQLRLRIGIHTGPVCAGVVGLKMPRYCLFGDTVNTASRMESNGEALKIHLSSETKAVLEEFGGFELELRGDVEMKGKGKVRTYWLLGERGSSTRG
Assay [3] concerns the target Furin (Homo sapiens) (UniProt P09958). As to the kind of experiment: Furin counterscreen qHTS for Zika virus inhibitors (AID 1347149). Note: nearly all actives have a fitted effect of over 70% in size. Note: potency is the fitted concentration of half-maximal effect. The method, boiled down:
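Counterscreen measures cleavage of 2 microM BOC-RVRR-AMC, below its ~15 microM Km, by 5 nM full-length human furin at pH 7.0 after a 15-min compound preincubation. Inhibition derives from the 15-min fluorescence increase at 37C.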
Background: The purpose of a counterscreen is to sort out artefacts and off-target activity.

The test system of assay [4] is Zika virus NS2B-NS3 protease (unlinked). Kind of assay: Optimization of GU AMC qHTS for Zika virus inhibitors: Unlinked NS2B-NS3 protease assay (AID 1347151). Note: nearly all actives have a fitted effect of over 80% in size. The method, boiled down:
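Fluorescence gain (340/450 nm) over 15 min at room temperature, ~20% conversion, gave percent inhibition fitted to a 4-parameter Hill equation; enzyme was unlinked NS2B-NS3 (25 nM final), pH 8.0 Tris buffer.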

Assay [5] is described as follows: ZIKV-mCherry secondary qHTS for Zika virus inhibitors (AID 1347158). Note: top concentration of the series differs between compounds. In outline:
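Percent infection is the share of Hoechst-identified Vero nuclei with mCherry signal above 450 RFU (3 SD over negative controls). Cells were infected with recombinant ZIKV-mCherry at MOI 1 after compound addition and imaged 48–72 h later.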

In assay [6] the test system is Zika virus NS2B-NS3 protease (linked). As to the kind of experiment: 384 well plate NINDS AMC confirmatory qHTS for Zika virus inhibitors (AID 1347163).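 Note: linked protease at 5 30 or 60 nM final depending on run; fluorescence of AMC released from Ac-VKTGKR-AMC peptide cleaved by the protease; top concentration of the series differs between compounds; nearly all actives have a fitted effect of over 50% in size.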 The method, boiled down:
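Fluorescence at 355/460 nm was read after 25 minutes of cleavage of 30 microM Ac-VKTGKR-AMC at room temperature, in the dark. Before substrate addition, compounds (up to 1 mM final) sat ~15 minutes with 5, 30 or 60 nM linked protease. Signals were normalized to no-enzyme and no-inhibitor wells.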

The test system of assay [7] is Zika virus NS2B-NS3 protease (linked construct). As to the kind of experiment: 384 well plate NINDS Rhodamine confirmatory qHTS for Zika virus inhibitors (AID 1347164).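 Note: fluorescence from protease cleavage of Ac-LKRR-rhodamine 110 substrate; top concentration of the series differs between compounds; nearly all actives have a fitted effect of over 65% in size.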 The method, boiled down:
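Fluorescence at 485/538 nm was measured 25 minutes after adding 10 microM Ac-LKRR-Rd substrate, in the dark at room temperature. The protease (5, 30 or 60 nM final) had been preincubated ~15 minutes with compound; aprotinin as control.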

Assay [8] is described as follows: HepG2 cells viability qHTS for Zika virus inhibitors (AID 1347168). Note: potency is the fitted concentration of half-maximal effect. The method, boiled down: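 Luminescent ATP readout (CellTiter Glo) after 30 min at 37 degrees C gives viability; cells in DMEM + 4% FBS were treated 24 to 48 hours with compound, following overnight attachment.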
The nature of assay [9]: Tertiary RLuc qRT-PCR qHTS assay for Zika virus inhibitors (AID 1347169). Note: nearly all actives have a fitted effect of over 55% in size. Note: potency is the fitted concentration of half-maximal effect. In outline:
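Orthogonal cell-based readout: luminescence measured 1-1.5 hrs after adding live-cell Renilla substrate to Vero cells that had been infected with ZIKV-RLuc (MOI 1-2) post-compound, incubated 48-72 hrs at 37 degrees C.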
Background: Real-time PCR tracks product formation cycle by cycle.

Assay [10] concerns the target ATP-dependent 6-phosphofructokinase (Trypanosoma brucei brucei) (UniProt O15648). Kind of assay: qHTS Assay to Find Inhibitors of T. brucei phosphofructokinase: hit validation (AID 492961).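 Note: luminescence reports ADP formed as PFK phosphorylates fructose-6-phosphate with ATP.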 In outline:
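Measures ADP output of PFK (1.25 nM) at 0.1 mM ATP, 0.5 mM F6P, pH 8.0 TEA buffer with 5 mM MgCl2. No-enzyme wells define full inhibition; uninhibited enzyme wells define zero.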

In assay [11] the target is Ubiquitin carboxyl-terminal hydrolase 1 (Homo sapiens) (UniProt O94782). As to the kind of experiment: Inhibitors of USP1/UAF1: Pilot qHTS (AID 504865).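 Note: rhodamine fluorescence freed from ubiquitin-rhodamine substrate followed over time; top concentration of the series differs between compounds; nearly all actives have a fitted effect of over 35% in size.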 In outline: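 Deubiquitinase activity followed as kinetic rhodamine fluorescence release from 150 nM Ub-Rho. 1 nM USP1/UAF1 with compound, after 15 min room-temperature preincubation, in HEPES pH 7.8 buffer containing TCEP, EDTA, BSA and Tween-20.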
Sequence of Ubiquitin carboxyl-terminal hydrolase 1 (Homo sapiens) (O94782 whole entry, looked up): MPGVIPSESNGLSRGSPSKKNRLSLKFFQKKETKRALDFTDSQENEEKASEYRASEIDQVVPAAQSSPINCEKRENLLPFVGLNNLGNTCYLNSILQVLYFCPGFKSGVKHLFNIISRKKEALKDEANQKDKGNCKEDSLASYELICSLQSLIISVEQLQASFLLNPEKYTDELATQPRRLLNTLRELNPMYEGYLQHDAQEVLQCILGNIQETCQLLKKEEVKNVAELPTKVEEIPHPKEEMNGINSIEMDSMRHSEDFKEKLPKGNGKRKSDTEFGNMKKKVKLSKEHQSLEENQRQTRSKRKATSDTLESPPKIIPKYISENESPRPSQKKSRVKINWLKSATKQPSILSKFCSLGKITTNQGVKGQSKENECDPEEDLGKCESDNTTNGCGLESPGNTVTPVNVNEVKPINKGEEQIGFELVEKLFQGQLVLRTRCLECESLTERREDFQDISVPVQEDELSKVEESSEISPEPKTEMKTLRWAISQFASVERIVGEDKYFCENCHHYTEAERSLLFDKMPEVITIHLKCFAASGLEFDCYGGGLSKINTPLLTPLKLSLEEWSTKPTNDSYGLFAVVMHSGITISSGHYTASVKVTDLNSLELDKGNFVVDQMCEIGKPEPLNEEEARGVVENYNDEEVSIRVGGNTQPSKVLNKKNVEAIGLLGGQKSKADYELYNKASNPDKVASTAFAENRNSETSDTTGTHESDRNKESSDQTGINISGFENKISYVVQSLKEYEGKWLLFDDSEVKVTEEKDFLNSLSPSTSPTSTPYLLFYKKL

Assay [12] concerns the target Luciferin 4-monooxygenase (Photinus pyralis) (UniProt P08659). As to the kind of experiment: Biochemical firefly luciferase enzyme assay for NPC (AID 624030).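 Note: purified P. pyralis luciferase at 10 nM with luciferin and ATP substrate; nearly all actives have a fitted effect of over 70% in size.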 In outline:
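Direct inhibition of firefly luciferase enzyme (10 nM final, 50 mM Tris Acetate) assessed by luminescence within 5 minutes. Percent activity scaled between DMSO and PTC124 positive control, with concentration-effect curves classified by fit quality and response.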

A short description of assay [13]: S16 Schwann cell PMP22 intronic element firefly luciferase assay (AID 624032). Note: potency is the fitted concentration of half-maximal effect; nearly all actives have a fitted effect of over 30% in size. In outline:
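Luciferase reporter of PMP22 intronic-element expression in stably transfected S16 rat Schwann cells, read by ONE-Glo luminescence after 24 h compound exposure at 37 C. Activity scaled between DMSO (0%) and positive-control PTC124; concentration-effect curves quality-classified.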

The nature of assay [14]: S16 Schwann cell PMP22 intronic element beta-lactamase assay (AID 624044; calls by dose curve; note: potency is the fitted concentration of half-maximal effect; nearly all actives have a fitted effect of over 15% in size). In outline:
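Beta-lactamase reporter under a PMP22 intronic regulatory element in stable S16 rat Schwann cells; 24 h compound exposure. 460 nm blue signal normalized between DMSO (0%) and potassium clavulanate, with 535 nm FRET tracking viability; curves classed by r2 and response.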

Assay [15] can be described thus: qHTS profiling for inhibitors of Plasmodium falciparum proliferation (AID 504749). Note: potency is the fitted concentration of half-maximal effect; nearly all actives have a fitted effect of over 60% in size. The following applies: P. falciparum in erythrocytes, SYBR Green DNA, 72 h. In outline: (§1)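 SYBR Green fluorescence of parasite DNA, read after lysis and overnight dark incubation, measured growth over 72 h in erythrocyte culture at 0.3% parasitemia and 2.5% hematocrit. Data normalised to DMSO and 0.29 uM artemisinin, with plate-drift correction.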

Assay [16] has as its system 3D7. Described as above. Particulars: P. falciparum in erythrocytes, SYBR Green DNA, 72 h; series mostly up to 28.7 µM. In outline:
as §1

Assay [17] concerns 7G8. The description is as above. The following applies: P. falciparum in erythrocytes, SYBR Green DNA, 72 h; series mostly up to 28.7 µM. In outline:
as §1

The subject of assay [18] is AA1029. The assay is described as above. The following applies: P. falciparum in erythrocytes, SYBR Green DNA, 72 h; series mostly up to 28.7 µM. The method, boiled down: as §1
For assay [19], the system named is AS120. The assay is described as above. Particulars: P. falciparum in erythrocytes, SYBR Green DNA, 72 h; series mostly up to 28.7 µM. In outline: as §1
For assay [20], the system named is ATS189. The description is as above. The following applies: P. falciparum in erythrocytes, SYBR Green DNA, 72 h; series mostly up to 28.7 µM. The method, boiled down:
as §1

Assay [21] deals with ATS95. The description is as above. Particulars: P. falciparum in erythrocytes, SYBR Green DNA, 72 h; series mostly up to 28.7 µM. In outline: as §1
In assay [22] the test system is C2A. Described as above. Particulars: P. falciparum in erythrocytes, SYBR Green DNA, 72 h; series mostly up to 28.7 µM. The method, boiled down: as §1
The subject of assay [23] is CP185. The assay is described as above. Particulars: P. falciparum in erythrocytes, SYBR Green DNA, 72 h; series mostly up to 28.7 µM. The method, boiled down:
as §1

Assay [24] concerns CP191. Described as above. Particulars: P. falciparum in erythrocytes, SYBR Green DNA, 72 h; series mostly up to 28.7 µM. The method, boiled down:
as §1

Assay [25] deals with CP192. Described as above. Particulars: P. falciparum in erythrocytes, SYBR Green DNA, 72 h; series mostly up to 28.7 µM. In outline:
as §1

Assay [26] has as its system CP194. The description is as above. Particulars: P. falciparum in erythrocytes, SYBR Green DNA, 72 h; series mostly up to 28.7 µM. The method, boiled down: as §1
Assay [27] relates to CP201. Described as above. Particulars: P. falciparum in erythrocytes, SYBR Green DNA, 72 h; series mostly up to 28.7 µM. The method, boiled down:
as §1

In assay [28] the test system is CP203. Described as above. The following applies: P. falciparum in erythrocytes, SYBR Green DNA, 72 h; series mostly up to 28.7 µM. In outline:
as §1

Assay [29] concerns CP211. The assay is described as above. Particulars: P. falciparum in erythrocytes, SYBR Green DNA, 72 h; series mostly up to 28.7 µM. In outline:
as §1

In assay [30] the test system is CP215. Described as above. The following applies: P. falciparum in erythrocytes, SYBR Green DNA, 72 h; series mostly up to 28.7 µM. The method, boiled down: as §1
The test system of assay [31] is CP217. The description is as above. Particulars: P. falciparum in erythrocytes, SYBR Green DNA, 72 h; series mostly up to 28.7 µM. In outline:
as §1

The subject of assay [32] is CP237. Described as above. The following applies: P. falciparum in erythrocytes, SYBR Green DNA, 72 h; series mostly up to 28.7 µM. The method, boiled down: as §1
For assay [33], the system named is CP238. Described as above. The following applies: P. falciparum in erythrocytes, SYBR Green DNA, 72 h; series mostly up to 28.7 µM. In outline:
as §1

Assay [34] has as its system CP247. The description is as above. The following applies: P. falciparum in erythrocytes, SYBR Green DNA, 72 h; series mostly up to 28.7 µM. In outline: as §1

Sequence of Furin (Homo sapiens) (P09958 whole entry, looked up): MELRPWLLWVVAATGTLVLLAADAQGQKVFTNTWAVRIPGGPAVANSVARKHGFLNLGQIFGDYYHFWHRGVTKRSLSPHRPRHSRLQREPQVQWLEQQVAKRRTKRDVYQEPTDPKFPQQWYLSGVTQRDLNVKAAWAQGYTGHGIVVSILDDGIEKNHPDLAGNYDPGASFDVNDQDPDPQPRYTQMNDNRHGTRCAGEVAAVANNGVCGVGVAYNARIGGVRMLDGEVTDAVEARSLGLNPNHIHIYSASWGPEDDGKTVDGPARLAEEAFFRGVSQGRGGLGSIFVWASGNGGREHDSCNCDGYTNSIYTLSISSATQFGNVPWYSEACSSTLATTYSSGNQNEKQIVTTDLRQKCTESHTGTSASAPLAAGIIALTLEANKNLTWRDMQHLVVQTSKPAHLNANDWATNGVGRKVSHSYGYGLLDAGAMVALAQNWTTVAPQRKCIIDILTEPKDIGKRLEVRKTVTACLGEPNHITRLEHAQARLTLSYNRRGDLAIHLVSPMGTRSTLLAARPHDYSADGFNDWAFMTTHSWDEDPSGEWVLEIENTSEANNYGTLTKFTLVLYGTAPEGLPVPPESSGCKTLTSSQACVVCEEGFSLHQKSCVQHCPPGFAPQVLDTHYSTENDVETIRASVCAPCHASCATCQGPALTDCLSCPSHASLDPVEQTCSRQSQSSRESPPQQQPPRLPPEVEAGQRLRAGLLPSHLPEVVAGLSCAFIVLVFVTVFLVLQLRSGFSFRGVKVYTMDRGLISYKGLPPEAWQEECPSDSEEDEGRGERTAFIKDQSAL
Sequence of ATP-dependent 6-phosphofructokinase (Trypanosoma brucei brucei) (O15648 whole entry, looked up): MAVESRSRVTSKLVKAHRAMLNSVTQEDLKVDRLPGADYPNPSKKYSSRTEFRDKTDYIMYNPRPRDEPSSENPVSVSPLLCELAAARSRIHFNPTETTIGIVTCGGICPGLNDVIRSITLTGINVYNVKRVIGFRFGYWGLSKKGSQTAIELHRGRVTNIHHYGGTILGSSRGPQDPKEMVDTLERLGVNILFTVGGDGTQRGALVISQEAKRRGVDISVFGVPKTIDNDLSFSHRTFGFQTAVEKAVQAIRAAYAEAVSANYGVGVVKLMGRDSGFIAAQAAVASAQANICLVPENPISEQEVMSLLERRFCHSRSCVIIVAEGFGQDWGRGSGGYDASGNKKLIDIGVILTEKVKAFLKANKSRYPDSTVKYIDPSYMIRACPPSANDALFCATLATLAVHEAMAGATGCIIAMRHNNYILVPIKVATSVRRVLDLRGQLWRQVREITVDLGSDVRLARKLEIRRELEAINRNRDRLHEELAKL
Sequence of Luciferin 4-monooxygenase (Photinus pyralis) (P08659 whole entry, looked up): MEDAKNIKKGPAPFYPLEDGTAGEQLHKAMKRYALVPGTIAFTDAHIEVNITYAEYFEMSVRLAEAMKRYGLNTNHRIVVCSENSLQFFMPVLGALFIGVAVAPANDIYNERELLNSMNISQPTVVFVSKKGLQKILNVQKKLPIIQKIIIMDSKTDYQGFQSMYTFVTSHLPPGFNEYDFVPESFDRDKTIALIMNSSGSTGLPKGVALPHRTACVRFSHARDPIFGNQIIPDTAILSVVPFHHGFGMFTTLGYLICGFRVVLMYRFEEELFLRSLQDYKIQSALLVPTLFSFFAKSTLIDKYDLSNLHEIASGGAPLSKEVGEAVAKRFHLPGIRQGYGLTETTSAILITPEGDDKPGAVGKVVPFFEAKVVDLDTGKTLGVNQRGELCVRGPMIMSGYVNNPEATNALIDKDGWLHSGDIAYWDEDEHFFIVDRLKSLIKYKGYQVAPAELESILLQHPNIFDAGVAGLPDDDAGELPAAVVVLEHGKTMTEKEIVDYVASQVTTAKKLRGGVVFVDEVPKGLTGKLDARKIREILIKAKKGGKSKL

For the compound `O=C1N(Cc2ccccc2C(F)(F)F)c2ccccc2[C@@]12O[C@H](COc1ccccc1)CC1=C2CCC1`, the Potency result in assay [1] and in [2] was “inactive” each time.
Regarding `COC(=O)CCC(=O)N1C2=NC3=C(C(=O)N(Cc4ccc5c(c4)OCO5)C3=O)C3N(C)c4ccccc4[C@]23C[C@H]1CO` (stereo partly drawn), the Potency result in assay [1] and in assay [2] was “inactive” in each case.
Consider `N#Cc1ccc2c(c1)C[C@]1(c3ccsc3)Oc3c(c(=O)oc4ccc(F)cc34)[C@@H]2O1`, for which the Potency entry in assay [1] and in [2] was “inactive” each time.
With `N#Cc1ccc2c(c1)C[C@]1(CCCCN3C(=O)c4ccccc4C3=O)OC3=C(C(=O)OC4(CCCCC4)C3)[C@H]2O1`, the Potency entry in assay [1] and in assay [2] was “inactive” each time.
Consider `Cc1cccc(OCC(=O)Nc2ccc(C(=O)OCc3cc(=O)n4nc(C5CC5)sc4n3)cc2)c1`, for which, in assay [3], the Potency entry is “inactive”.
Turning to `COc1cc2c(cc1OC)[C@@H]1O[C@](c3ccsc3)(C2)OC2=C1C(=O)CC(C)(C)C2`, the Potency entry in assay [1] and in [2] was “inactive” in each case.
Regarding `C=CCN1c2ccccc2[C@]23CCC(=O)N(Cc4cc(OC)c(OC)c(OC)c4)C2=NC(C(=O)OC)=C(C(=O)OC)[C@H]13`, the Potency result in assay [1] and in [2] was “inactive” throughout.
Turning to `COC1=CC2C(=O)C([C@@H]3c4ccccc4C[C@]23C)C1(O)c1cccc(OC)c1` (stereo partly drawn), the Potency result in assay [1] and in assay [2] was “inactive” each time.
Regarding `Nc1ncnc2c1ncn2[C@@H]1O[C@H](CSCC[C@H](N)C(=O)O)[C@@H](O)[C@H]1O`, the Potency entry in assay [3], in [4], in assay [5], in assay [6], in [7] and in assay [8] was “inactive” each time. In addition, the Potency entry in assay [9] was “inactive”.
In the case of `NC(=O)[C@@H](CCCN=C(N)N)NC(=O)[C@@H](CCCN=C(N)N)NC(=O)[C@@H](CCCN=C(N)N)NC(=O)[C@@H](CCCN=C(N)N)NC(=O)[C@@H](CCCN=C(N)N)NC(=O)[C@H](N)CCCN=C(N)N`, the Potency in assay [3] is 2510 nM (active).
As for `CC(C)C[C@@H](NC(=O)[C@H](Cc1ccccc1)NC(=O)c1cnccn1)B(O)O`, the outcome in assay [10] was inactive. The Potency result in assay [11], in [12], in assay [3] and in assay [4] was “inactive” each time. The Potency is 3.6 nM (active) in assay [13]; 12.6 nM (active) in assay [14]; 42.6 nM (active) in assay [8]; 26.9 nM (active) in assay [9]; 89.1 nM (active) in assay [15] (parasite line A); 63.1 nM (active) in assay [15] (parasite line B). Further, the Potency in [16] was 126 nM (active); in assay [17], 31.6 nM (active); in [18], 70.8 nM (active); in assay [19] it was 100 nM (active); in assay [20], 112 nM (active); in assay [21], 56.2 nM (active). The Potency in [22] is 126 nM (active); in assay [23], 112 nM (active); in assay [24], 89.1 nM (active); in assay [25] it was 151 nM (active); in assay [26] it was 426 nM (active); in assay [27], 601 nM (active). For the same compound, the Potency in [28] was 169 nM (active); in [29], 757 nM (active); in [30], 536 nM (active); in assay [31], 126 nM (active); in assay [32], 79.4 nM (active); in assay [33], 112 nM (active). In addition, in assay [34], the Potency was 126 nM (active).
